Source: PubChem BioAssay (National Center for Advancing Translational Sciences (NCATS))
ELG1 genotox – genotoxicity induction in ELG1-luciferase HEK293T cells. AID 504466. HEK293T ELG1-luciferase reporter, luminescence, 16 h. Potency, µM (titrated, usually from 46 µM), most hits filed as activators. actives 1.3% (n = 330,000); further: nearly all actives have a fitted effect of over 60% in size
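DMSO vehicle served as control against compound-treated ELG1-luciferase HEK293T cells; exposure lasted 16 hr at 37 °C and 5% CO2, followed by ONE-Glo luminescence detection after 30 min.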
NPC1 prom act – activates the NPC1 promoter; Potency, µM (series often up to 9.22 µM), most hits filed as activators; Huh7 NPC1 promoter luciferase reporter, 24 h; actives 2.4% (n = 320,000); further: nearly all actives have a fitted effect of over 60% in size
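Quantitative HTS used a cell-based reporter: Huh7 cells stably bearing the NPC1 promoter upstream of luciferase were treated with compounds for 24 h, and promoter activation was read as luminescence.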
Rab9 prom act – activators of Rab9 promoter | Huh7 Rab9 promoter-luciferase reporter, luminescence, 24 h | Potency, µM (highest dose often 9.22 µM), hits mostly activators | actives 2.8% (n = 320,000) | AID 485297; further: nearly all actives have a fitted effect of over 60% in size
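Using Huh7 cells stably transfected with Rab9 promoter–luciferase, compounds were incubated 24 h at 37 °C, 5% CO2; luciferase luminescence was read 10 min after reagent addition.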
FLuc counter – firefly luciferase modulation, counter-screen for miR-21 project; purified FLuc, Km substrates, luminescence inhibition; AID 588342; actives 6.9% (n = 360,000); Potency, µM (series often up to 57.5 µM), hits mostly inhibitors; further: nearly all actives have a fitted effect of over 55% in size
Target sequence (P08659 whole entry, looked up): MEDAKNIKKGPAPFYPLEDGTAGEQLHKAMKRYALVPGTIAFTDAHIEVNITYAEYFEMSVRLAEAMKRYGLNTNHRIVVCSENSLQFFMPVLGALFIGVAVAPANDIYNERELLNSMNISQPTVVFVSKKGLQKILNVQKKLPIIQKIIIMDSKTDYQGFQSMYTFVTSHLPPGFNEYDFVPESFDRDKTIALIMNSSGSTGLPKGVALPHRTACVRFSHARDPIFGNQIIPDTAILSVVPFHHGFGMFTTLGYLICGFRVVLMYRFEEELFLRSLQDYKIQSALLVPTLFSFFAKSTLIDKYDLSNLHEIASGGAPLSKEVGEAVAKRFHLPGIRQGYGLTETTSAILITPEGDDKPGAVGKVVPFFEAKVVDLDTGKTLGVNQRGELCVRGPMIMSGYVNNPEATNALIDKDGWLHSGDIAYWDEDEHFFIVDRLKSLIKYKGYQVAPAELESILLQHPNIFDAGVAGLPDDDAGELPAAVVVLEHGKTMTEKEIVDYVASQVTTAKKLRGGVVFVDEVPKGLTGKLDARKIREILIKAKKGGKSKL
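Biochemical qHTS of compounds, final roughly 60 µM downward over six points, against 10 nM purified firefly luciferase using Km concentrations of substrates (10 uM D-luciferin, 10 uM ATP) in Tris acetate pH 7.5 buffer; luminescence output.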
p53 reactivation – re-activators of mutant p53; H1299 p53-A138V BP100-luciferase reporter, luminescence, 24 h; actives 0.063% (n = 320,000); Potency, µM (top dose mostly 92.2 µM), most hits filed as activators; further: nearly all actives have a fitted effect of over 45% in size
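H1299 (p53-null), stable ts p53-A138V + BP100-Luc; 1000 cells/well, Opti-MEM/10% FBS; cpd 4 pt, 1:5; 24 h, 37 deg C, 5% CO2; detection reagent 10 min RT; luminescence.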
SMN2 splice enh – SMN2 splice variant enhancement; HEK293 SMN2-luciferase splicing reporter, luminescence, 30-36 h; Potency, µM (series often up to 46.1 µM), most hits filed as activators; actives 2.8% (n = 210,000); further: nearly all actives have a fitted effect of over 55% in size
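HEK293 cells carry an SMN2 minigene-luciferase reporter in which exon 7 inclusion puts luciferase in frame. Cells were seeded at 2000 cells/well, attached for 10-12 hours, then exposed to compounds for 30-36 hours at 37C before ONE-Glo luminescence.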
A number is an active result; - = inactive; ? = inconclusive; . = no result shown; [ ] = dose if it differs, or a comment. Sampled rows, rich in hits. Any-hit rate of the full collection: about 7.4%. The call rests on the fitted dose curve; in most records, active means well fitted curve in the direction sought with a large enough effect; inconclusive means small, poorly fitted or top-dose-only effect, or another doubt; inactive means no such curve, though single readings can be large; an effect the other way counts as inactive or inconclusive.

SMILES	ELG1 genotox	NPC1 prom act	Rab9 prom act	FLuc counter	p53 reactivation	SMN2 splice enh
Cc1cc(C(=O)CSc2nc3ccccc3[nH]2)c(C)n1Cc1ccco1	?	0.708µM	0.501µM	0.757µM	?	?
O=C(Nc1ncc(Cc2ccccc2)s1)c1cccs1	?	1.26µM	0.501µM	1.07µM	.	4.47µM
Cc1ccc(-n2cc(C(=O)OCc3ccc(F)c(F)c3)c3ccccc3c2=O)cc1	.	.	.	-	.	.
C#CCN1C(=O)S/C(=C\c2ccc(-c3ccc(Cl)c(C(=O)O)c3)o2)C1=O	16.4µM	0.794µM	1.78µM	10.7µM	.	.
CCCCn1c(N)c(N(CCOC)C(=O)c2ccc(C)o2)c(=O)[nH]c1=O	-	-	-	-	-	.
Cc1noc(C)c1C(=O)N1CCC2(CCCN(Cc3ccc(C#N)cc3)C2)CC1	.	.	.	.	.	-
COc1ccc2nc(NC(=O)CSc3ccccc3)sc2c1	?	-	-	16.9µM	-	-
COc1cccc(/C=C2\Oc3ccc(O)cc3C2=O)c1O	?	?	?	3.4µM	-	.
CCOC(=O)c1ccc(N2CC3=C(C2=O)C(c2ccc(OC)cc2)NC(=O)N3C)cc1 (centres undefined)	.	.	.	-	.	.
Cc1ccc(NC(=O)CN2C(=O)COc3ccc(S(=O)(=O)NC4CCCC4)cc32)cc1Cl	.	.	.	-	.	.
CCOC(=O)c1c(NC(=O)c2nc(SC)ncc2Cl)sc(C)c1C	.	.	.	-	.	-
Cc1ccc(C)c(OCC(=O)N/N=C\c2cccn2C)c1	-	-	-	-	-	-
CC1(C)CC(=O)C(N=Nc2ccc3ncsc3c2)=C(O)C1	.	.	.	19µM	.	-
CC1=NN(c2ccc(Br)cc2)C(=O)/C1=C/c1ccc(-c2ccccc2C(=O)O)o1	-	-	-	27µM	.	.
CCN(CC)CCNC(=S)Nc1ccc(Cl)cc1	-	-	-	-	-	-
COc1ccccc1C(=O)Nc1nnc(C)s1	13µM	?	?	17µM	-	-
CC(C)c1ccc(NC(=O)COc2ccc(C3SCCS3)cc2)cc1	-	-	-	-	-	.
CCn1c(=O)cc(SCC(=O)N2CCN(c3cc(C)ccc3C)CC2)c2ccccc21	.	.	.	-	.	-
CC1(C)NC(=O)N(CC(=O)OCC(=O)N2CCN(S(=O)(=O)c3ccccc3)CC2)C1=O	-	-	-	-	-	.
CC(c1ccccc1)n1c(N2CCN(C)CC2)nc2c1c(=O)[nH]c(=O)n2C (centres undefined)	-	-	-	-	-	.
CCN(C(=O)c1c(C)oc2ncn(CC(C)C)c(=O)c12)c1cccc(Cl)c1	.	.	.	-	.	.
COc1ccccc1N1CCN(CCC(=O)Nc2ccc(F)cc2)CC1	-	-	-	-	.	.
CCOC(=O)c1cccc(NC(=O)c2cc3sccc3n2C)c1	?	0.35µM	0.89µM	24µM	?	14µM
C/C(=N\Nc1cc(C)nc(-c2ccccc2O)n1)c1ccccc1	-	-	-	9.53µM	-	-
CN(C)c1ccccc1CN1CCCN(Cc2ccccc2N(C)C)C1c1ccncc1	.	.	.	.	.	-[9.22 µM]
SMILES	ELG1 genotox	NPC1 prom act	Rab9 prom act	FLuc counter	p53 reactivation	SMN2 splice enh
CC[C@@H]1O[C@]2(C=C[C@@H]1C)C[C@H]1C[C@H](CC=C(C)[C@@H](O[C@@H]3C[C@H](OC)[C@H](O[C@@H]4C[C@H](OC)[C@H](O)[C@H](C)O4)[C@H](C)O3)[C@@H](C)C=CC=C3CO[C@@H]4[C@@H](O)C(C)=C[C@@H](C(=O)O1)[C@]34O)O2	.	.	.	.	.	-
COC(=O)N/N=C(\C)c1ccc(-n2ccnc2)cc1	-	-	-	-	-	-
COc1ccccc1C(=O)NC(=O)COC(=O)C1CC1C (centres undefined)	-	-	-	8.5µM	-	.
O=C(/C=C/c1ccc(S(=O)(=O)NCc2ccco2)cc1)NCc1ccccc1Cl	-	-	-	-	-	.
CC(O)c1cccc(-c2ccc(CN3C[C@]4(CO)O[C@@H](CO)C[C@@H]4S3(=O)=O)cc2)c1 (some centres undefined)	-	.	.	.	-	.
COC(=O)c1cc(C(=O)N2CCN(c3ccccc3OC)CC2)cc([N+](=O)[O-])c1	-	-	-	21µM	-	.
COc1ccc(OCC(=O)Nc2ccc(C)cc2)cc1	-	-	-	?	-	-
O=C(c1cc(-c2ccncc2)nc2ccc(Br)cc12)N1CCN(c2ccccn2)CC1	.	.	.	17µM	.	-
Cn1c(=O)c2c(nc(Cc3ccccc3)n2CC(=O)O)n(C)c1=O	.	.	.	.	.	-[9.22 µM]
COc1ccc(C2C(C#N)=C(N)N(N(C)C)C3=C2C(=O)CC(C)(C)C3)cc1 (centres undefined)	-	-	-	-	-	.
CC(C)Cn1c(-c2cccc(Br)c2)nc2ccccc21	.	.	.	-	.	-
Cc1nc(N)sc1C(=O)N/N=C/c1c[nH]c2ccccc12	8.2µM	-	-	19µM	-	-
O=C(N/N=C/c1ccccn1)c1sc2ccccc2c1Cl	?	-	-	9.53µM	-	.
Cc1ccc(C(=O)Nc2ccccc2C(=O)O)cc1S(=O)(=O)N1CCCCCC1	.	.	.	0.95µM	.	?
COc1cccc(C(=O)Oc2ccccc2/C=C\C(=O)c2cc3ccccc3o2)c1	-	2.8µM	?	?	?	-
CSCCC(NS(=O)(=O)c1ccc2c(c1)OCCO2)C(=O)N(C)Cc1ccccc1F (centres undefined)	-	-	-	-	-	.
O=C(NN=C1CCCCCC1)C(=O)Nc1cccc(Br)c1	-	-	-	6µM	-	-[1.84 µM]
Cc1cc(=O)oc(C)c1C(=O)OCC(=O)c1ccc2ccccc2c1	-	-	-	3.4µM	-	-
COc1ccccc1-c1cncnc1NCCN1CCOCC1	.	.	.	.	.	-
Cc1ccc(C(=O)N/N=C\c2cccnc2)s1	?	-	?	6.7µM	-	.
Cc1nnc(SCc2nc3ccccc3s2)n1N	13µM	-	-	9.5µM	-	.
c1csc(-c2cnc3ccccc3n2)c1	?	4µM	?	11µM	?	?
O=C(O)Cc1sc(N/N=C\c2ccccc2)nc1-c1ccccc1	-	-	-	24µM	-	-
COC(=O)c1sc(NC(=O)c2ccncc2)nc1C	-	-	-	23.9µM	-	.
CC(=O)N/C(N)=N/c1nc2cc([N+](=O)[O-])ccc2o1	?	?	3.16µM	?	?	.
